# Assay results reported in PubChem BioAssay.
# Unmarked numbers belong to inactive results. No rule for the calls is given here.
# Biological target: Pantothenate synthetase (Mycobacterium tuberculosis (strain ATCC 25618 / H37Rv)) (UniProt P9WIL5)
# Assay: Recombinant Mtb pantothenate synthetase (PanC) inhibitors, coupled enzyme, confirmatory (AID 375);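 also: 0% = full reaction with vehicle and 100% = no enzyme background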
# Details: coupled enzyme assay; at 10 µM, active compounds read high
# Sequence of Pantothenate synthetase (Mycobacterium tuberculosis (strain ATCC 25618 / H37Rv)) (P9WIL5 whole entry, looked up): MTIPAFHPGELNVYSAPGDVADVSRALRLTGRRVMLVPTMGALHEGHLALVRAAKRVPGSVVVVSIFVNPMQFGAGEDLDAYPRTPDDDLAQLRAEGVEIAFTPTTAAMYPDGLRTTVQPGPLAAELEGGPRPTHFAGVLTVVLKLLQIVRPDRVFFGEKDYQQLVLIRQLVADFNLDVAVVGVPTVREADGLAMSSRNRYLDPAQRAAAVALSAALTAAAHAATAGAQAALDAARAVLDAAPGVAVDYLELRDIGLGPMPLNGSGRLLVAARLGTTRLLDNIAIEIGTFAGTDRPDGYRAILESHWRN
row,Compound,inhibition
1,O=C(OCCCN1CCCC1)C1(c2ccccc2)CCCC1,1%
2,O=C(c1cc(-c2cccs2)on1)N1CCc2ccccc2C1,2%
3,CCN(CC)c1ccc(NC(=O)CN2CCN(CC(=O)Nc3ccccc3F)CC2)cc1,1%
4,C=CCc1cccc2cc(C(=O)NCc3cccnc3)c(=O)oc12,1%
5,O=C(Cc1ccc(S(=O)(=O)N2CCCC2)s1)Nc1nc2c(s1)CCCC2,1%
6,CC(=O)c1c(C)[nH]c(C(=O)NC2=NCCS2)c1C,0%
7,Cc1nn(-c2ccc(F)cc2)c2sc(C(=O)OCC(=O)N3CCC(C)CC3)cc12,0%
8,CCOC(=O)c1c(C)[nH]c(C(=O)Cn2c(=O)c3c(ncn3CC)n(Cc3ccccc3)c2=O)c1C,3%
9,CCCC(=O)Nc1cc(C)c(NC(=O)c2ccccn2)cn1,0%
10,COC(=O)c1ccc(NC(=O)CN2C(=O)CSC2=O)cc1,5%
11,Cc1ccccc1CN1CCN(C(=O)c2cccc(F)c2)CC1,0%
12,CCOCCCNC(=O)C1CCCN(S(=O)(=O)CC)C1 (stereo not given),0%
13,COc1cccc(-c2nnn(CC(=O)O)n2)c1,0%
14,CC(C)=CCCC(C)N(C=O)C(C)CCC=C(C)C (stereo not given),3%
15,CSc1nc(=NC(C)=O)ss1,0%
16,CCOC(=O)C1CCCN(CCCc2ccccc2)C1 (stereo not given),0%
17,Cc1cc(C(=O)COC(=O)c2n[nH]c3ccccc23)c(C)n1C,0%
18,O=C(Nc1ccc2c(c1)OCO2)c1cccc(Cl)c1,0%
19,CCOC(=O)N1CCN(C(=O)c2ccc(N3C(=O)CCC3=O)cc2)CC1,0%
20,NCCN1CCN(CCN)CC1,0%

row,Compound,inhibition
1,COc1cccc(OC)c1C(=O)Nc1cccc(C(C)=O)c1,2%
2,CCOC(=O)C(NC(=O)Nc1ccccc1)(OCC)C(F)(F)F (stereo not given),0%
3,CCN(c1ccccc1)S(=O)(=O)c1ccc(F)cc1C,1%
4,O=C(C1CCN(c2nnc(-n3cccc3)s2)CC1)N1CCOCC1,0%
5,O=C1c2ccccc2C(Nc2ccc3nc(-c4cccnc4)[nH]c3c2)N1Cc1ccco1 (stereo not given),0%
6,Nc1ccc(S(=O)(=O)Nc2ccccn2)cc1,0%
7,Cc1ccnc(NC(=O)CCC(=O)N(CC(=O)NC(C)(C)C)C2CCCC2)c1,0%
8,CCc1nn(CC(=O)NCCCN2CCc3ccccc3C2)c(=O)c2cc3sccc3n12,8%
9,Cc1ccc(C2/C(=C(/O)c3cnn(-c4ccccc4)c3C)C(=O)C(=O)N2CCN2CCOCC2)o1 (stereo not given),1%
10,O=C(c1ccccc1)N1CCN(Cc2ccccc2Br)CC1,3%
11,O=C1NC2c3ccccc3C(=O)N2c2c1cnn2-c1ccccc1 (stereo not given),1%
12,Cc1ccccc1C(OCCN(C)C)c1ccccc1 (stereo not given),0%
13,Cc1ccc(C(=O)Nc2ccc(Cl)cn2)cc1S(=O)(=O)N1CCOCC1,0%
14,CCOC(=O)C1CCN(Cc2ccc(OC)c(C)c2OC)CC1,0%
15,CCOC(=O)c1cccc(NC(=O)CSc2nnc(-c3ccoc3C)n2CCOC)c1,1%
16,Cc1nnc(N(C)C(=O)Cc2ccc3c(c2)OCO3)s1,0%
17,Cc1ccc(Cn2c(SCC(N)=O)nc3c2c(=O)n(C)c(=O)n3C)cc1,0%
18,CCOC(=O)Nc1cc(OC)c(OC)cc1Cc1nccc2cc(OC)c(OC)cc12,0%
19,Clc1ccc(Cc2nn3c(-c4ccncc4)nnc3s2)cc1,0%
20,O=C(OCC(=O)N1CCC(Cc2ccccc2)CC1)c1ccc[nH]c1=O,0%
